Experimental data reported in PubChem BioAssay AID841 (Emory University Molecular Libraries Screening Center, 2007).
In all, about 140,000 compounds went through this assay and about 2,100 (1.5%) were called active. Cut-off read from the data, not from the text of the source: active = protection mostly above about 24% (no sharp cut-off); inactive = mostly below about 26%. This excerpt belongs to a sample that is enriched for actives.

Test: compounds protecting cells from measles virus cytopathic effect, primary screen, measles RdRp inhibitor project, single point, MLSMR library, absorbance (AID 841)
Conditions: Measles virus-infected cells, CPE protection, at 4 µM, stronger effect = higher value

Protection (pct of control), active:
Cc1cc(C)c(NC(=O)CS(=O)CC(=O)Nc2cccnc2)c(C)c1 (configuration not stated) 56.7%
Cc1cc(C)c(S(=O)(=O)c2ccccc2)c(OC(=O)c2c(F)cccc2Cl)n1 38.9%
Fc1c(F)c(C(F)(F)F)c(F)c(F)c1N1CCN(c2ccc3nnc(C(F)(F)F)n3n2)CC1 52.3%
O=C(Cn1c(=O)n(Cc2ccco2)c(=O)c2ccccc21)NCC1CCCO1 (configuration not stated) 42.5%
CCCC(=O)N1c2ccc(-c3csc(N)n3)cc2CC1C (configuration not stated) 79.2%
Cc1cccc(Cn2c(SCCO)nc3c2c(=O)n(C)c(=O)n3C)c1 38.3%
COc1ccc(Cl)cc1C(=O)NCc1cn(C)nc1C 42.3%
Cc1cc(NC(=O)CSc2nnc(-c3ccc(Cl)s3)o2)no1 86.1%
COCCCNC(=S)NC(=O)c1ccc([N+](=O)[O-])cc1 65.1%
Cc1ccc(-c2csc(NC(=O)Cc3cccs3)n2)cc1C 42.2%

Protection (pct of control), inactive:
CCOC(=O)CNC(=O)/C=C/c1c(Cl)cccc1Cl 1.29%
O=S(=O)(/N=C(/Nc1ccccc1)c1ccccc1)c1cccs1 4.51%
COc1ccc(NC(=O)CN2C(=O)C(c3ccccc3)=NC23CCCCCC3)cc1OC 12%
O=C(Nc1cccc(S(=O)(=O)N2CCCCC2)c1)c1ccc2c(c1)OCO2 8.22%
CS(=O)(=O)c1ccc2nc(NC(=O)C3C4C=CC(C4)C3C(=O)O)sc2c1 (configuration not stated) 18.3%
O=C(CNC(=O)C(c1ccccc1)c1ccccc1)N/N=C\c1ccc2c(c1)OCO2 17.5%
COC(=O)c1c(NC(=O)CN2CCN(S(=O)(=O)c3ccccc3[N+](=O)[O-])CC2)sc2c1CCC(C)C2 (configuration not stated) 1.76%
COC(=O)Cc1ccc(OCC(=O)Nc2ccc(OC(F)(F)F)cc2)cc1 9.11%
CCOC(=O)Cc1csc(SCC(=O)NC(C)C23CC4CC(CC(C4)C2)C3)n1 (configuration not stated) 4.07%
COc1ccc(C(=O)N(Cc2ccc(N(C)C)cc2)C2CCS(=O)(=O)C2)cc1 (configuration not stated) 1.51%
O=C(Nc1ccc2c(c1)OCCO2)C1CCCN(c2ncccn2)C1 (configuration not stated) 7.15%
CCNC(=S)N1CCN(C(=O)c2ccco2)CC1 9.63%
Cc1ccc(Cn2ccc(NC(=O)c3cc(C(C)C)on3)n2)cc1 10.8%
CC(=O)N1C(C)c2ccccc2C(C)(C)CC12CCCCC2 (configuration not stated) 1.83%
CONc1nc2nonc2nc1NOC 8.78%
CCCSc1nc2c(c(=O)n(C)c(=O)n2C)n1Cc1ccc(C)cc1 16.6%
CC(=O)Nc1ccc(C(=O)CSc2nnc(Cc3ccccc3)o2)cc1 5.61%
Cc1ccc(-n2ncc3c(Nc4cccc(C(=O)O)c4)ncnc32)cc1 7.56%
COc1cc(/C=N/O)ccc1OCc1ccc([N+](=O)[O-])cc1 30%
COC(=O)c1ccc(C(=O)OC)c(NC(=S)N2CCN(c3cc(Cl)ccc3C)CC2)c1 6.62%
Cc1ccc(-c2csc(SCC(=O)Nc3cc(C)on3)n2)cc1 7.27%
COC(=O)c1sccc1NC(=O)c1csc2c1CCCC2 9.63%
COc1ccc(NC(=O)COC(=O)c2ccc(NS(=O)(=O)/C=C/c3ccccc3)cc2)cc1 6.22%
Cc1ccc(SCCC(=O)OCC(=O)Nc2ncc(Cl)cc2Cl)cc1 25.6%
CCOc1ccc(S(=O)(=O)N2CCCCCC2)c2ccccc12 3.16%
CCCCCCCCC(=O)NCCOc1ccccc1 6.49%
O=C(O)c1ccc2c(c1)C(=O)N(NC(=O)c1ccc(O)cc1)C2=O 16.8%
CC(=O)Nc1ccc(NC(=O)c2sc3nc4c(c(-c5ccc(C)cc5)c3c2N)CCC4)cc1 9.68%
Cc1cc(C)c(C2C3=C(Nc4c2c(C)nn4-c2ccccn2)c2ccccc2C3=O)c(C)c1 (configuration not stated) 7.66%
CCc1c(C)sc(NC(=O)/C=C/c2ccc3c(c2)OCO3)c1C(=O)OC 3.56%
CCCc1ccc(-c2csc(NC(=O)Cc3cccs3)n2)cc1 25%
C=CCSc1nnc(Cn2c(=O)sc3ccccc32)n1C 12.3%
COc1cccc(C2SCC(=O)N2c2cccc(C)c2)c1OC (configuration not stated) 8.06%
COc1ccc(OC)c(C2C3=C(N=c4s/c(=C\c5cccc(O)c5)c(=O)n42)c2ccccc2CC3)c1 (configuration not stated) 10.7%
Cc1nnc(NC(=O)/C=C/c2ccco2)s1 22.5%
COc1ccc(NC(=O)CN(Cc2ccccc2)S(C)(=O)=O)cc1OC 34.5%
CC1(C)CCc2nc(SCc3ccccc3)c(C#N)cc2C1 17.7%
